Test results reported in PubChem BioAssay (NCATS).
Values joined by “and” are separate entries in the source; they are usually repeats but may differ in a detail not shown here. Equal values may be shown once. Results filed as inconclusive are left out. Unmarked numbers belong to inactive results. Active and inactive are the calls of the source. Unless noted, calls follow the shape of the full dose curve.

Assay: qHTS assay for small molecule activators of the nuclear factor-kappa B (NF-kB) signaling pathway (AID 651749; active = well fitted activation curve with a large enough effect in the signal ratio; the % refers to the signal ratio; also: % of control where 0% means no effect)
Details: NF-kB-bla ME-180 cells, beta-lactamase FRET ratio, 16 h; activation: active compounds read high
How it was run: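 NF-kB-bla ME-180 cells carrying a beta-lactamase reporter under an NF-kB response element, 2,000 cells/well, exposed to compound for 16 hr at 37C; FRET-based beta-lactamase fluorescence read-out of pathway activation.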
In the case of `O=S1OCC2C(CO1)C1(Cl)C(Cl)=C(Cl)C2(Cl)C1(Cl)Cl` (stereo unspecified), the activation is reported as 1.74%.
With `c1ccc(N=Nc2ccccc2)cc1` the activation was -0.765% and -3.19%.
With `CCOCN(C(=O)CCl)c1c(C)cccc1CC` the activation was -2.07% and -2.02%.
With `CNC(=O)O/N=C/C(C)(C)SC` the activation was -0.362% and -4.25% and 1.36%.
In the case of `CCNc1nc(Cl)nc(NC(C)C)n1`, the activation is reported as -0.0541% and -0.0593%.
Work on `C=CCc1ccc(OC)cc1` yielded an activation of -0.38%.
Work on `ClC1=C(Cl)C2(Cl)C3C(Cl)C=CC3C1(Cl)C2(Cl)Cl` (stereo unspecified) yielded an activation of 1.89%.
Molecule `ClC1=C(Cl)C2(Cl)C3C4CC(C5OC45)C3C1(Cl)C2(Cl)Cl` (stereo unspecified) has an activation of -0.275%.
In the case of `ClC(Cl)=C(c1ccc(Cl)cc1)c1ccc(Cl)cc1`, the activation is reported as 0.128% and -1.11% and 0.0255%.
With `CCc1cccc(CC)c1N(COC)C(=O)CCl` the activation was -1.33% and -2.4%.
Molecule `C/C=C/c1ccc2c(c1)OCO2` has an activation of -1.42%.
In the case of `C=CCc1ccc2c(c1)OCO2`, the activation is reported as -0.401%.
`COP(=S)(OC)Oc1ccc([N+](=O)[O-])cc1` gave an activation of -0.601%.

Assay: qHTS assay for small molecule disruptors of the mitochondrial membrane potential - 1 hr assay (AID 651754); also: % is scaled to controls: 0 for no effect and ±100 for the full control effect; nearly all actives have a fitted effect of over 35% in size
Details: series mostly up to 92.2 µM; ratio change, negative = depolarisation: at the top concentration
How it was run: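 HepG2, 2,000 cells/well, overnight attachment; cpd or DMSO 1 hr, 37C/5% CO2; Mito-MPS dye 30 min, 37C; fluorescence monomer (490/535) and aggregate (540/590).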
With `O=C(O)COc1ccc(Cl)cc1Cl` the Potency was “inactive”.
In the case of `ClC1=C(Cl)C2(Cl)C3C4C=CC(C4)C3C1(Cl)C2(Cl)Cl` (stereo unspecified), the “ratio change, negative = depolarisation” value is reported as 0.548%.
In the case of `c1ccc(N=Nc2ccccc2)cc1`, the “ratio change, negative = depolarisation” value is reported as 3.63%.
For `CCOCN(C(=O)CCl)c1c(C)cccc1CC`, the “ratio change, negative = depolarisation” value was -8.04%.
For `CNC(=O)O/N=C/C(C)(C)SC`, the “ratio change, negative = depolarisation” value was -0.0376%.
For `ClC1=C(Cl)C2(Cl)C3C(Cl)C=CC3C1(Cl)C2(Cl)Cl` (stereo unspecified), the “ratio change, negative = depolarisation” value was -6.09%.
In the case of `CCc1cccc(CC)c1N(COC)C(=O)CCl`, the “ratio change, negative = depolarisation” value is reported as 5.25%.
With `COP(=S)(OC)Oc1ccc([N+](=O)[O-])cc1` the “ratio change, negative = depolarisation” value was -6.69%.

Assay: qHTS assay for small molecule disruptors of the mitochondrial membrane potential - 5 hr assay (AID 651755); also: % is scaled to controls: 0 for no effect and ±100 for the full control effect; nearly all actives have a fitted effect of over 40% in size
Details: JC-1-type ratio dye; series mostly up to 92.2 µM; ratio change, negative = disruption: at the top concentration
How it was run: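 HepG2 cells (2,000/well), attached overnight, exposed to compound 5 hr at 37C, then Mito-MPS dye 30 min. Fluorescence read for monomers (490/535 nm) and aggregates (540/590 nm).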
With `O=C(O)COc1ccc(Cl)cc1Cl` the Potency was “inactive”.
In the case of `c1ccc(N=Nc2ccccc2)cc1`, the “ratio change, negative = disruption” value is reported as 4.65%.
For `CCOCN(C(=O)CCl)c1c(C)cccc1CC`, the “ratio change, negative = disruption” value was -10.1%.
For `CNC(=O)O/N=C/C(C)(C)SC`, the “ratio change, negative = disruption” value was 14%.
In the case of `ClC1=C(Cl)C2(Cl)C3C4CC(C5OC45)C3C1(Cl)C2(Cl)Cl` (stereo unspecified), the “ratio change, negative = disruption” value is reported as 2.12%.
